Source: PubChem
RBX1-CUL1 inh: blocks human RBX1-Cullin-1 di-ubiquitin formation; in vitro K48 di-Ub FRET, acceptor:donor ratio, 45 min; P62877+Q13616; inhibition, % at 10 µM; 140,000 tested, 0.6% active; in the data active means inhibition above about 25%
Target sequence (P62877 whole entry, looked up): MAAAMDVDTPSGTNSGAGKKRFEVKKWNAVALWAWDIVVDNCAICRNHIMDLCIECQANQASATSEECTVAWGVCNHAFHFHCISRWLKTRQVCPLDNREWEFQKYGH
Target sequence (Q13616 whole entry, looked up): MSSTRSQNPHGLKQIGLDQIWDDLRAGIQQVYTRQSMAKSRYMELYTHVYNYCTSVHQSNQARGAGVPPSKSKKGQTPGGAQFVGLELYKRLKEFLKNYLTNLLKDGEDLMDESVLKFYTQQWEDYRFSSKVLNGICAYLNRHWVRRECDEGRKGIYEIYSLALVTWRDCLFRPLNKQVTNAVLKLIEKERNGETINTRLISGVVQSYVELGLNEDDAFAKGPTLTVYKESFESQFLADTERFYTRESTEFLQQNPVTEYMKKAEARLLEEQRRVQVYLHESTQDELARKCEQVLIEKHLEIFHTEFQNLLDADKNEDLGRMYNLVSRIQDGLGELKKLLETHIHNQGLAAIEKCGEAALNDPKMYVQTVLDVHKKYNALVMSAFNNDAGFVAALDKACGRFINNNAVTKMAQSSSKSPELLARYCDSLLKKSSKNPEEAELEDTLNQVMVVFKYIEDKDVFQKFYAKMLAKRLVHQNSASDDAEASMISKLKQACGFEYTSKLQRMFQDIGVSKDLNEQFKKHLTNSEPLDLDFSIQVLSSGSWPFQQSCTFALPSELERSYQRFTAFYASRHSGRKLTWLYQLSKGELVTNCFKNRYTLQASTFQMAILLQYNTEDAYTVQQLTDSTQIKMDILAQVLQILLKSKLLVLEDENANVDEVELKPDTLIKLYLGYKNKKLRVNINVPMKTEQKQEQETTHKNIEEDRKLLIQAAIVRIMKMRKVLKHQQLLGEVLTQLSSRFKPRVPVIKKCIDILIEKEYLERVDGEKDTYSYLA
Numbers without * were called inactive. Shown is part of a subset that was picked to be rich in hits.

SMILES | RBX1-CUL1 inh
NN1C(=O)/C(=C/c2ccc(O)c(Br)c2)SC1=S | 50*
CCOC(=O)c1c(C)nc(C)c2c1c(O)cc1c(C(C)=O)c(C)oc12 | 2
O=C1C=C(N2CCOCC2)c2ccccc2C1=O | 76*
COC(=O)c1cccc(-n2c(C)cc(/C=C3\SC(=O)N(Cc4ccc(F)cc4)C3=O)c2C)c1 | -2
CCC(=O)Nc1cc(S(=O)(=O)NC)ccc1OC | 4
CCOc1ccc(Br)c(C=Nc2ccc(NC(C)=O)cc2)c1O | -2
Cc1[nH]n(-c2ccccc2)c(=O)c1CCc1ccccc1 | -4
CCOc1ccc(C(c2c(C)[nH]n(-c3ccccc3)c2=O)c2c(C)[nH]n(-c3ccccc3)c2=O)cc1OC | 8
COC(=O)[C@@H]1CCCN1C(=O)Cc1ccc(N2CCC(NCc3ccsc3)CC2)cc1 | -7
C=CCN1C(=O)/C(=C/c2ccc(Cl)cc2Cl)NC1=S | 2
O=C(O)CNS(=O)(=O)c1cccc2ccccc12 | 7
COc1cccc(CN(C)Cc2c(C(=O)N3C[C@@H](C)O[C@@H](C)C3)nc3sccn23)c1 | -1
O=C(NCc1ccncc1)c1cc(Br)cs1 | -1
O=C1NC(=Nc2ccccc2Cl)S/C1=C\c1ccc(-c2ccc(Cl)cc2)o1 | -8
CCOc1cc(/C=C2\C(=O)NN(c3ccccc3)C2=O)cc(Cl)c1OCCOc1ccc(OC)cc1 | 9
O=C1NC(=O)N(c2ccc(Cl)cc2)C(=O)/C1=C\c1c2ccccc2cc2ccccc12 | 6
CCSc1nnc2c(n1)OC(c1ccccn1)N(C(=O)CC)c1ccccc1-2 (stereo not given) | -11
CC(=O)Oc1ccc(OC(C)=O)c2c1C1CCCCC1=C1CCCCC12 (stereo not given) | 2
Cc1cccc(NC(=O)CN2CC(C)CC(C)C2)c1C (stereo not given) | 7
CCOC(=O)c1c(-c2ccc(Cl)cc2Cl)csc1NC(=O)C(F)(F)F | -1
CCCCc1ccc(-c2cc(C(=O)N3CCCCCC3)c3cc(Br)ccc3n2)cc1 | -7
CN1C(=O)C(Cc2cc(Cl)ccc2O)=NC1=S | 27*
CCOC(=O)C1=c2s/c(=C/c3cccc(C)c3)c(=O)n2C(=N)C(C#N)C1c1cccc(C)c1 (stereo not given) | 5
CCOc1cc(/C=C2\C(=O)NN(c3ccccc3)C2=O)cc(Br)c1OCc1cccc(C)c1 | 2
CCOc1cc(/C=C2/C(=O)NN(c3ccc(Cl)cc3)C2=O)cc(I)c1OC | 39*
SMILES | RBX1-CUL1 inh
Cc1cc(C(=O)CN2CCOCC2)c(C)n1-c1ccc(Cl)c(Cl)c1 | -3
CCc1ccccc1NC(=O)c1ccc([N+](=O)[O-])o1 | -12
CN1c2cccc3cccc(c23)N(C)C1c1cccs1 | 78*
CCOc1c(Cl)cc(/C=C2\SC(=Nc3cccc(C(=O)O)c3)N(C)C2=O)cc1Cl | -4
COC(=O)c1cccc(-c2ccc(/C=C3/C(=O)NN(c4ccc(C)cc4)C3=O)o2)c1 | 15
c1ccc(-c2cc3ccccn3c3cccc2-3)cc1 | 93*
CC(=O)Nc1ccc(S(=O)(=O)NNc2ccc([N+](=O)[O-])cn2)cc1 | -3
CCOC(=O)C1=C(c2ccccc2)N=c2s/c(=C\c3cccc(OCC(=O)O)c3)c(=O)n2C1c1cccc(OC)c1 (stereo not given) | 25
O=C(CCC1CCCN(Cc2c(F)cccc2Cl)C1)NC1CC1 (stereo not given) | 4
O=C1/C(=C\c2cccc(O)c2)SC(=S)N1c1ccccc1 | 4
CCOc1cc(/C=C2\C(=O)NN(c3ccccc3)C2=O)cc(Cl)c1OCc1c(Cl)cccc1Cl | 86*
COC(=O)c1scc(OS(=O)(=O)c2ccc(C)cc2)c1C(=O)OC | -7
CCC(C)NS(=O)(=O)Cc1ccc(F)cc1 (stereo not given) | 3
Cc1ccc(C(=O)O)c2c1N[C@@H](c1ccccc1F)[C@H]1CC=C[C@@H]21 | 33*
O=S(=O)(Nc1ccc(O)c(Sc2ncn[nH]2)c1)c1ccccc1 | 0
O=C(NC1CCCc2nc(-c3ccccc3)ncc21)c1ccoc1 (stereo not given) | -5
CN(c1nc2nonc2nc1N1CCCCCC1)C1CCOC1 (stereo not given) | 1
CC(=O)N1CCN(c2ncccc2CNCc2ccccc2C(F)(F)F)CC1 | 8
O=C1NN(c2ccc(Cl)c(Cl)c2)C(=O)/C1=C/c1cccc([N+](=O)[O-])c1 | 9
CSC1=C(c2ccc(C)cc2)C(=NC(C)(C)C)C1 | -9
Clc1nc2ccccc2n2c(-c3ccccc3)nnc12 | 25*
Cc1cccc2c(C(=O)O)cc(-c3ccccc3O)nc12 | 29*
COc1ccc(Cl)cc1/C=N\NC(=O)c1cc2c(ccc3ccccc32)o1 | -1
O=C(c1cnc[nH]1)N1CCC(C2CCN(Cc3cccc(F)c3F)CC2)C1 (stereo not given) | -2
COc1ccc(-c2[nH]nc3c2C(c2cc(I)cc(I)c2O)C(C#N)C(=N)O3)cc1 (stereo not given) | 28*
SMILES | RBX1-CUL1 inh
N#CC1=c2s/c(=C\c3ccc(-c4ccccc4)o3)c(=O)n2C(=N)C(C#N)C1c1ccc(-c2ccccc2)o1 (stereo not given) | 56*
O=C(NC1CCCCC1)N1CCCn2c(SCc3ccccc3Cl)nnc21 | 6
O=C(CN1C(=O)S/C(=C\c2ccco2)C1=O)c1ccc(Br)cc1 | -1
O=C1NN(c2cccc(Cl)c2)C(=O)/C1=C\c1cc(Br)ccc1O | 3
CCCc1nn2c(N)c(C=C3C=C(Br)C=CC3=O)c(=O)nc2s1 | -3
COc1cc(CN2CCOc3ccc(C(O)Cc4ccccc4)cc3C2)cc(OC)c1OC (stereo not given) | 4
CC(C)(C)c1ccc(S(=O)(=O)NC(=O)C23CC4CC(CC(C4)C2)C3)cc1 | 6
COc1ccc(NC(=O)COC(=O)c2ccccc2N)cc1 | 3
COc1cccc2c1OCC(NCc1ccccc1)C2 (stereo not given) | -7
CCc1nnc(NC(=O)C(C)c2ccc(CC(C)C)cc2)s1 (stereo not given) | 11
CCCC1CCc2c(sc(NC(=O)OC)c2C#N)C1 (stereo not given) | 2
COc1cccc(/C=C2/CCCC3=C2OC(=N)C(C#N)C3c2cccc(OC)c2OC)c1OC (stereo not given) | -4
CCCn1nnc(-c2ccc(OCc3ccccc3)cc2)n1 | -5
O=C1C(=O)N(c2nnc(SCc3ccccc3F)s2)C(c2ccc(F)cc2)C1C(=O)c1cc2ccccc2o1 (stereo not given) | 3
Cc1ccc(C(O)C#CC23CC4CC(CC(C4)C2)C3)o1 (stereo not given) | 99*
CC1CN(C(=O)/C=C/c2ccc(F)cc2)C(C)CN1C(=O)/C=C/c1ccc(F)cc1 (stereo not given) | -2
COc1cccc(CC(C2CCN(C(=O)c3ccccc3C)CC2)N(C)C(=O)c2ccn(C)n2)c1 (stereo not given) | 3
COc1cc(/C=C2/C(=N)N3N=C(c4ccco4)SC3=NC2=O)cc(OC)c1OC | 18
O=C(Nc1cccnc1)c1ccc(-c2cccc(-c3ccn[nH]3)c2)o1 | 14
Cc1c(C)c(C2C3=C(CC(C)(C)CC3=O)OC(=N)C2C#N)c(C)c(C)c1COc1ccc(F)cc1 (stereo not given) | 4
Cc1ccc(-c2cn3c(n2)sc2cc(C(=O)NCCCN4CCCCCC4)ccc23)cc1 | 39*
CCn1cc(C(=O)N2CCCC(C(=O)c3ccc4ccccc4c3)C2)cn1 (stereo not given) | 68*
C[n+]1c2ccccc2n2nc3c(cc21)c1cccc2cccc3c21 | 13
O=C1CN(Cc2cn(C3CCN(C(=O)Nc4ccc(F)cc4)CC3)nn2)CCN1 | 4
COc1ccc(C(=O)Nc2nnc(SCc3ccc(C(C)(C)C)cc3)s2)cc1OC | -2
COc1cccc(C(=O)NCC2CCCN(Cc3c[nH]c4ccccc34)C2)c1OC (stereo not given) | 5
Cc1ccc(N2NC(=O)/C(=C\c3ccc(N(C)C)c(Br)c3)C2=O)cc1Cl | 2
O=S(=O)(Nc1cc(Sc2nnnn2-c2ccccc2)c(O)c2ccccc12)c1ccccc1 | 5
CCOC(=O)c1cccc(NS(=O)(=O)c2cc3[nH]c(=O)c(=O)[nH]c3cc2C)c1 | -1
NC(=O)[C@@H]1CCCN1C(=O)c1ccc2nc(C3CCCCC3)oc2c1 | 2
